Assay results published in PubChem BioAssay (NCI).
This is part of a sample that, as a whole, favours compounds with a hit. Of some 83,000 tested, about 20% had one in any assay.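 96-well plates, one dose, 48 hours. Percent growth reported; active if below 10.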 Unmarked numbers belong to inactive results. The source made the active and inactive calls.

tested on: HT29 colon; experiment: NCI-60 one-dose screen, 48 h (100 = growth as untreated, 0 = no growth, -100 = all killed); conditions: 10 µM unless noted

Row | SMILES | growth
1 | COc1ccc(C2NCCc3c2[nH]c2ccccc32)cc1CN1CCN(c2ccc(F)cc2)CC1 (stereo not drawn) | -3.33% (active)
2 | CNCCNc1nc2ccccc2c2c(=O)c3cccc(OC)c3sc12 | -17.5% (active)
3 | COc1cc(/C=C/C(=O)c2ccc(Cl)cc2)cc(CN2CCCCC2)c1O | 19.4%
4 | COc1ccc(-n2c(C(O)c3ccccc3)nn(CN3CCOCC3)c2=S)cc1 (stereo not drawn) | 109%
5 | O=C(c1nc2ccccc2[nH]1)C1C(c2cccc([N+](=O)[O-])c2)C2CC3CCCCC3N2[C@@]12C(=O)Nc1cc(Cl)ccc12 (stereo partly drawn) | 13.5%
6 | NC(CCl)=NCCC[C@H](N)C(=O)O | 105%
7 | CCOC(=O)c1ccc2[nH]c(-c3ccccc3)cc(=O)c2c1 | 103%
8 | COc1ccc(-c2nsc3c2NC(=O)CC3c2cccc(OC)c2)cc1 (stereo not drawn) | 8.58% (active)
9 | CCN(CC)CCCNc1ccnc2cc3ccccc3cc12 | 74.6%
10 | Cn1cc([C@@H]2Nc3ccc4[nH]ncc4c3[C@H]3[C@H]4CCC(C4)[C@H]32)c(C(F)(F)F)n1 | 16%
11 | CCOC(=O)C1(C(=O)OCC)N=C(c2ccccc2)C=C1c1ccccc1 | 76.2%
12 | COc1ccccc1N1C(=N)S/C(=C\c2ccc(OCc3ccccc3F)cc2)C1=O | 108%
13 | O=C(c1ccccc1)N(CCc1ccc(Cl)cc1)C(=S)N(C(=O)c1ccccc1)c1ccccc1 | 104%
14 | COc1ccc(Nc2cc(C)nc(NCc3ccccc3)n2)cc1 | 11%
15 | COc1ccc(C(=O)C2CC2c2ccc(Cl)cc2)cc1 (stereo not drawn) | 104%
16 | CCOC(=O)c1c2c(c(C)n1Cc1ccc(OC)cc1)-c1oncc1CC2 | 89.1%
17 | Cc1ccc2cc3c(N)c4c(C)ccc(C)c4nc3nc2c1 | 4.73% (active)
18 | O=C1Nc2ccccc2/C1=C/c1ccc[nH]1 | 110%
19 | COc1ccc(Cn2cc(Cn3c(=O)c(-c4nc5ccccc5[nH]4)cc4ccccc43)nn2)c(OC)c1OC | 4.85% (active)
20 | CCOc1cc2c(cc1OCC)C(c1cc(C)c(O)c(C)c1)NCC2 (stereo not drawn) | 98%
21 | C=C(C)CCC(C)N1CCC(N2CCC(C(=O)NCCc3ccccc3)CC2)CC1 (stereo not drawn) | 39.3%
22 | COc1ccc(/C=C2\SC(=Nc3ccccc3)NC2=O)cc1 | -89.2% (active)
23 | CN1C(=O)N(C)C2(c3ccccc3)OC(=S)NC12c1ccccc1 (stereo not drawn) | 89.1%
24 | O=NN(Cc1cccnc1)C(=O)NC1CCCCC1 | 103%

tested on: SNB-75 CNS; experiment: as above; conditions: 10 µM unless noted

Row | SMILES | growth
25 | O=C(NC(=S)Nc1cccc(NC(=S)NC(=O)c2ccccc2)c1)c1ccccc1 | -2.29% (active)
26 | COc1cc(C(=O)Nc2ccc(-c3nc4ccccc4[nH]3)cc2)cc(OC)c1OC | 42.9%
27 | CN(C)c1ccc(N=Cc2ccc(N3CCOCC3)cc2)cc1 | 81.3%
28 | Cc1ccc(C)c(-c2csc(Nc3ccc(C)c(C)c3)n2)c1 | 34%
29 | COc1ccc(-c2nsc3c2NC(=O)CC3c2ccsc2)cc1 (stereo not drawn) | 10.4%
30 | O=C(NCCCN1CCC(N2CCCCC2)CC1)C1=Cc2cc(Br)ccc2OC1 | 44.7%
31 | CN1CCN(Cc2ccc(C(=O)Nc3cncc(C#Cc4cnc5cccnn45)c3)cc2C(F)(F)F)CC1 | 96.9%
32 | Cc1ccccc1CNC(=O)C1CN(c2ccc(Cl)cc2)N(c2ccc(Cl)cc2)C1=O (stereo not drawn) | 88%
33 | Cc1sc2ncn(CC(=O)Nc3ccc(S(N)(=O)=O)cc3)c(=O)c2c1C | 86.1%
34 | Fc1cccc(COc2ccc(Nc3ncnc4onc(-c5ccccc5)c34)cc2)c1 | -34.9% (active)
35 | Clc1ncccc1Nc1ccc2nnc(-c3ccncc3)n2n1 | 99.2%
36 | CCc1ccc(CNCC(O)c2ccccc2)cc1 (stereo not drawn) | 61.8%
37 | COc1ccc2oc(=O)cc(Cn3cc(Cn4cnc5c4c(=O)n(C)c(=O)n5C)nn3)c2c1 | 93.8%
38 | COc1ccc(N(C)c2nc(N)nc3sc4c(c23)CCCC4)cc1 | 51.3%
39 | O=C(NCc1ccccc1)C1CN(c2ccc(Cl)cc2)N(c2ccc(Cl)cc2)C1=O (stereo not drawn) | 82.9%
40 | COc1ccc(C2NCCc3c2[nH]c2ccccc32)cc1CN1CCN(c2ccc(F)cc2)CC1 (stereo not drawn) | 24.4%
41 | CNCCNc1nc2ccccc2c2c(=O)c3cccc(OC)c3sc12 | 26.2%
42 | COc1cc(/C=C/C(=O)c2ccc(Cl)cc2)cc(CN2CCCCC2)c1O | 70.9%
43 | COc1ccc(-n2c(C(O)c3ccccc3)nn(CN3CCOCC3)c2=S)cc1 (stereo not drawn) | 87.4%
44 | O=C(c1nc2ccccc2[nH]1)C1C(c2cccc([N+](=O)[O-])c2)C2CC3CCCCC3N2[C@@]12C(=O)Nc1cc(Cl)ccc12 (stereo partly drawn) | 15.1%

Row | SMILES | growth
45 | NC(CCl)=NCCC[C@H](N)C(=O)O | 89.6%
46 | CCOC(=O)c1ccc2[nH]c(-c3ccccc3)cc(=O)c2c1 | 72.3%
47 | COc1ccc(-c2nsc3c2NC(=O)CC3c2cccc(OC)c2)cc1 (stereo not drawn) | -17.5% (active)
48 | CCN(CC)CCCNc1ccnc2cc3ccccc3cc12 | 36.6%
49 | Cn1cc([C@@H]2Nc3ccc4[nH]ncc4c3[C@H]3[C@H]4CCC(C4)[C@H]32)c(C(F)(F)F)n1 | 13.1%
50 | CCOC(=O)C1(C(=O)OCC)N=C(c2ccccc2)C=C1c1ccccc1 | 81.2%
51 | COc1ccccc1N1C(=N)S/C(=C\c2ccc(OCc3ccccc3F)cc2)C1=O | 76%
52 | O=C(c1ccccc1)N(CCc1ccc(Cl)cc1)C(=S)N(C(=O)c1ccccc1)c1ccccc1 | 104%
53 | COc1ccc(Nc2cc(C)nc(NCc3ccccc3)n2)cc1 | 49%
54 | COc1ccc(C(=O)C2CC2c2ccc(Cl)cc2)cc1 (stereo not drawn) | 75.6%
55 | CCOC(=O)c1c2c(c(C)n1Cc1ccc(OC)cc1)-c1oncc1CC2 | 72.9%
56 | Cc1ccc2cc3c(N)c4c(C)ccc(C)c4nc3nc2c1 | 41.2%
57 | O=C1Nc2ccccc2/C1=C/c1ccc[nH]1 | 105%
58 | COc1ccc(Cn2cc(Cn3c(=O)c(-c4nc5ccccc5[nH]4)cc4ccccc43)nn2)c(OC)c1OC | -74% (active)
59 | CCOc1cc2c(cc1OCC)C(c1cc(C)c(O)c(C)c1)NCC2 (stereo not drawn) | 95.3%
60 | C=C(C)CCC(C)N1CCC(N2CCC(C(=O)NCCc3ccccc3)CC2)CC1 (stereo not drawn) | 105%
61 | COc1ccc(/C=C2\SC(=Nc3ccccc3)NC2=O)cc1 | -97.9% (active)
62 | CN1C(=O)N(C)C2(c3ccccc3)OC(=S)NC12c1ccccc1 (stereo not drawn) | 87.6%
63 | O=NN(Cc1cccnc1)C(=O)NC1CCCCC1 | 84.7%
